The source of these data is article PMC8384837, “Expanding the binding specificity for RNA recognition by a PUF domain”.

What all share (assay): yeast three-hybrid, YBZ-1, SC-Leu-His + 0.5 mM 3-AT, 4 days
Conditions in all cases: tags: N-Gal4 AD-HA kept; label: inside an RPR1-promoter hybrid RNA with tandem MS2 sites; ssRNA

The target in one experiment is PUM1 PUF domain R8-IYW (Homo sapiens, UniProt Q14671 828-1176, N1122I;Q1126W). The method in brief:
(§1)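 Pumilio-1 PUF domain libraries, randomized (NNK) at the three base-contacting residues of each repeat, were co-expressed with matching RNA elements from a centromeric plasmid in strain YBZ-1 (LexA–MS2 coat fusion, HIS3 reporter). Transformants were plated on SC-Leu (input) and SC-Leu-His + 0.5 mM 3-AT (selection) for four days, and repeat regions were PCR-amplified and Illumina-sequenced. The interaction score is the log2 change in variant frequency from input to selection, with pseudocount 1 where absent.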

For the next experiment, the target named is PUM1 PUF domain R8-KRV (Homo sapiens, UniProt Q14671 828-1176, N1122K;Y1123R;Q1126V). The method, boiled down: as §1
A further experiment has as its target PUM1 PUF domain R8-RYC (Homo sapiens, UniProt Q14671 828-1176, N1122R;Q1126C). The method in brief:
as §1

A further experiment concerns the target PUM1 PUF domain R8-LYI (Homo sapiens, UniProt Q14671 828-1176, N1122L;Q1126I). The method in brief: as §1
For a further experiment, the target named is PUM1 PUF domain R1-GWK (Homo sapiens, UniProt Q14671 828-1176, S863G;R864W;Q867K). The method in brief: as §1
The next experiment deals with PUM1 PUF domain R1-WKR (Homo sapiens, UniProt Q14671 828-1176, S863W;R864K;Q867R). The method in brief: as §1
The target of another experiment is PUM1 PUF domain R5-NVR (Homo sapiens, UniProt Q14671 828-1176, C1007N;R1008V;Q1011R). The method in brief: as §1
For the next experiment, the target named is PUM1 PUF domain R5-PRK (Homo sapiens, UniProt Q14671 828-1176, C1007P;Q1011K). The method, boiled down:
as §1

For a further experiment, the target named is PUM1 PUF domain R4-NCG (Homo sapiens, UniProt Q14671 828-1176, H972C;Q975G). The method, boiled down:
as §1

Another experiment deals with PUM1 PUF domain R3-LYR (Homo sapiens, UniProt Q14671 828-1176, C935L;R936Y;Q939R). The method, boiled down: as §1
A further experiment deals with PUM1 PUF domain R1-KKD (Homo sapiens, UniProt Q14671 828-1176, S863K;R864K;Q867D). The method, boiled down: as §1
Another experiment addresses PUM1 PUF domain R2-AWS (Homo sapiens, UniProt Q14671 828-1176, N899A;Y900W;Q903S). The method, boiled down:
as §1

Sequence of PUM1 PUF domain R5-PRK (Q14671 828-1176 C1007P/Q1011K): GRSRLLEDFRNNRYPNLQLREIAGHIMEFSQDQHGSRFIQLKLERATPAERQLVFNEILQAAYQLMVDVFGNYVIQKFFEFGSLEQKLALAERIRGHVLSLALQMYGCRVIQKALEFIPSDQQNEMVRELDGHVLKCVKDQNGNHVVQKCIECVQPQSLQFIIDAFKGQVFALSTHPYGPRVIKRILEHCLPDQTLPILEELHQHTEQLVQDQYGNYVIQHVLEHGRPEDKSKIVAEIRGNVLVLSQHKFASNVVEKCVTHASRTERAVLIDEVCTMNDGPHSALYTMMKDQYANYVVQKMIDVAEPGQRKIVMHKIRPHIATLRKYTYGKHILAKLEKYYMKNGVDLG

With “GGCUAGAACUAGUGGAUCCCCCGGCGCCCGGCGGCUCGAGCCCGGGUAAGCGUAAAUAGUCUGCAUGCCGCCGGGCGCCAUGCCUGCAGGUCGACUCUAGAAAACAUG”, the binding signal with PUM1 PUF domain R8-IYW is 2.87 log2 enrichment (interaction score); with PUM1 PUF domain R8-KRV it was 3.19 log2 enrichment (interaction score); with PUM1 PUF domain R8-RYC, 5.8 log2 enrichment (interaction score); in the experiment with PUM1 PUF domain R8-LYI, 2.78 log2 enrichment (interaction score).
In the case of “GGCUAGAACUAGUGGAUCCCCCGGCGCCCGGCGGCUCGAGCCCGGGUAAGUGUAAAUCGUCUGCAUGCCGCCGGGCGCCAUGCCUGCAGGUCGACUCUAGAAAACAUG”, the figures for the binding signal with PUM1 PUF domain R1-GWK and with PUM1 PUF domain R1-WKR were 3.6 log2 enrichment (interaction score) and 1.59 log2 enrichment (interaction score), respectively.
As for “GGCUAGAACUAGUGGAUCCCCCGGCGCCCGGCGGCUCGAGCCCGGGUAAGUGUUAAUAGUCUGCAUGCCGCCGGGCGCCAUGCCUGCAGGUCGACUCUAGAAAACAUG”, the binding signal in the experiment with PUM1 PUF domain R5-NVR was 4.09 log2 enrichment (interaction score); in the experiment with PUM1 PUF domain R5-PRK, 4.06 log2 enrichment (interaction score).
Turning to “GGCUAGAACUAGUGGAUCCCCCGGCGCCCGGCGGCUCGAGCCCGGGUAAGUGUAUAUAGUCUGCAUGCCGCCGGGCGCCAUGCCUGCAGGUCGACUCUAGAAAACAUG”, the binding signal in the experiment with PUM1 PUF domain R4-NCG was 3.59 log2 enrichment (interaction score).
Consider “GGCUAGAACUAGUGGAUCCCCCGGCGCCCGGCGGCUCGAGCCCGGGUAAGUGUAAUUAGUCUGCAUGCCGCCGGGCGCCAUGCCUGCAGGUCGACUCUAGAAAACAUG”, for which the binding signal with PUM1 PUF domain R3-LYR was 4.25 log2 enrichment (interaction score).
“GGCUAGAACUAGUGGAUCCCCCGGCGCCCGGCGGCUCGAGCCCGGGUAAGUGUAAAUUGUCUGCAUGCCGCCGGGCGCCAUGCCUGCAGGUCGACUCUAGAAAACAUG”: the binding signal in the experiment with PUM1 PUF domain R1-KKD was 3.36 log2 enrichment (interaction score); with PUM1 PUF domain R1-GWK, 3.01 log2 enrichment (interaction score); in the experiment with PUM1 PUF domain R1-WKR it was 3.54 log2 enrichment (interaction score).
“GGCUAGAACUAGUGGAUCCCCCGGCGCCCGGCGGCUCGAGCCCGGGUAAGUGUAAAAAGUCUGCAUGCCGCCGGGCGCCAUGCCUGCAGGUCGACUCUAGAAAACAUG”: the binding signal in the experiment with PUM1 PUF domain R2-AWS was 4.37 log2 enrichment (interaction score).
